Results as given in PubChem BioAssay AID1159580 (chemical genetic matrix, 2015).
Out of some 5,500 compounds screened, about 2,000 (36%) were called active. Not shown: some 18% with an inconclusive outcome. Rule as the data show it: active = normalized growth mostly below about 0.91 (no sharp cut-off); inconclusive = no clear call, values can overlap the other calls; inactive = mostly above about 0.92. The list shows a part of the results.

Test: chemical genetic growth profiling, strain panel (AID 1159580);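 also: tested at 20 µM; growth read once vehicle control cultures reached saturation at 30 °C; 1 = growth at the plate median or of vehicle wells; lower values mean less growth of the strain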
Details: growth OD

Measured: normalized growth

COc1ccc(C(=O)c2ccc(O)cc2)c(O)c1O
inactive: S. cerevisiae deletion strains, locus YAL013W, strain DEP1, hits give low values 1.04 | S. cerevisiae deletion strains, locus YAL021C, strain ccr4, hits give low values 0.963 | S. cerevisiae deletion strains, locus YAL026C, strain drs2, hits give low values 0.961 | S. cerevisiae deletion strains, locus YAL030W, strain snc1, hits give low values 0.967 | S. cerevisiae deletion strains, locus YBL061C, strain skt5, hits give low values 0.97 | S. cerevisiae deletion strains, locus YBR009C, strain hhf1, hits give low values 0.951 | S. cerevisiae deletion strains, locus YBR021W, strain FUR4, hits give low values 1.02 | S. cerevisiae deletion strains, locus YBR023C, strain chs3, hits give low values 0.968 | S. cerevisiae deletion strains, locus YBR171W, strain sec66, hits give low values 0.965 | S. cerevisiae deletion strains, locus YBR229C, strain ROT2, hits give low values 1.02 | S. cerevisiae deletion strains, locus YBR231C, strain swc5, hits give low values 0.96 | S. cerevisiae deletion strains, locus YBR279W, strain paf1, hits give low values 0.974 | S. cerevisiae deletion strains, locus YCL011C, strain gbp2, hits give low values 0.961 | S. cerevisiae deletion strains, locus YCL016C, strain dcc1, hits give low values 0.974 | S. cerevisiae deletion strains, locus YCL029C, strain bik1, hits give low values 0.993 | S. cerevisiae deletion strains, locus YCL061C, strain MRC1, hits give low values 0.984 | S. cerevisiae deletion strains, locus YCL069W, strain vba3, hits give low values 0.98 | S. cerevisiae deletion strains, locus YCR088W, strain abp1, hits give low values 0.973 | S. cerevisiae deletion strains, locus YDL005C, strain med2, hits give low values 0.968 | S. cerevisiae deletion strains, locus YDL035C, strain GPR1, hits give low values 1.04 | S. cerevisiae deletion strains, locus YDL040C, strain nat1, hits give low values 0.972 | S. cerevisiae deletion strains, locus YDL074C, strain BRE1, hits give low values 1.01 | S. cerevisiae deletion strains, locus YDL101C, strain DUN1, hits give low values 1.02 | S. cerevisiae deletion strains, locus YDL134C, strain PPH21, hits give low values 1.01 | S. cerevisiae deletion strains, locus YDL185W, strain tfp1, hits give low values 0.995 | S. cerevisiae deletion strains, locus YDL192W, strain arf1, hits give low values 0.997 | S. cerevisiae deletion strains, locus YDR001C, strain nth1, hits give low values 0.973 | S. cerevisiae deletion strains, locus YDR069C, strain doa4, hits give low values 0.928 | S. cerevisiae deletion strains, locus YDR101C, strain arx1, hits give low values 1 | S. cerevisiae deletion strains, locus YDR137W, strain rgp1, hits give low values 0.975 | S. cerevisiae deletion strains, locus YDR159W, strain sac3, hits give low values 0.959 | S. cerevisiae deletion strains, locus YDR162C, strain NBP2, hits give low values 1.04 | S. cerevisiae deletion strains, locus YDR195W, strain ref2 0.969 | S. cerevisiae deletion strains, locus YDR297W, strain sur2, hits give low values 0.969 | S. cerevisiae deletion strains, locus YDR318W, strain mcm21, hits give low values 0.997 | S. cerevisiae deletion strains, locus YDR334W, strain swr1, hits give low values 0.952 | S. cerevisiae deletion strains, locus YDR335W, strain msn5, hits give low values 0.983 | S. cerevisiae deletion strains, locus YDR388W, hits give low values 0.985 | S. cerevisiae deletion strains, locus YDR392W, strain spt3, hits give low values 0.852 | S. cerevisiae deletion strains, locus YDR502C, strain sam2, hits give low values 0.968 | S. cerevisiae deletion strains, locus YEL003W, strain gim4, hits give low values 0.962 | S. cerevisiae deletion strains, locus YEL037C, strain rad23, hits give low values 0.965 | S. cerevisiae deletion strains, locus YEL061C, strain CIN8 (second series), hits give low values 0.955 | S. cerevisiae deletion strains, locus YEL061C, strain CIN8, hits give low values 1.01 | S. cerevisiae deletion strains, locus YER015W, strain faa2, hits give low values 0.961 | S. cerevisiae deletion strains, locus YER016W, strain bim1, hits give low values 0.978 | S. cerevisiae deletion strains, locus YER110C, hits give low values 0.983 | S. cerevisiae deletion strains, locus YER111C, strain swi4, hits give low values 0.963 | S. cerevisiae deletion strains, locus YER155C, strain BEM2 (second series), hits give low values 0.911 | S. cerevisiae deletion strains, locus YER155C, strain BEM2, hits give low values 1.02 | S. cerevisiae deletion strains, locus YER167W, strain BCK2, hits give low values 1.02 | S. cerevisiae deletion strains, locus YFR010W, strain ubp6, hits give low values 0.942 | S. cerevisiae deletion strains, locus YGL078C, strain dbp3, hits give low values 0.961 | S. cerevisiae deletion strains, locus YGL086W, strain mad1, hits give low values 0.992 | S. cerevisiae deletion strains, locus YGL167C, strain pmr1, hits give low values 0.952 | S. cerevisiae deletion strains, locus YGL173C, strain kem1, hits give low values 0.969 | S. cerevisiae deletion strains, locus YGL227W, strain vid30, hits give low values 0.937 | S. cerevisiae deletion strains, locus YGL240W, strain doc1, hits give low values 0.94 | S. cerevisiae deletion strains, locus YGL248W, strain PDE1, hits give low values 0.986 | S. cerevisiae deletion strains, locus YGL253W, strain hxk2, hits give low values 0.984 | S. cerevisiae deletion strains, locus YGR135W, strain pre9, hits give low values 0.95 | S. cerevisiae deletion strains, locus YGR252W, strain gcn5, hits give low values 0.893 | S. cerevisiae deletion strains, locus YHR013C, strain ard1, hits give low values 0.916 | S. cerevisiae deletion strains, locus YHR027C, strain rpn1, hits give low values 0.988 | S. cerevisiae deletion strains, locus YHR079C, strain IRE1 (second series), hits give low values 0.985 | S. cerevisiae deletion strains, locus YHR094C, strain hxt1, hits give low values 0.978 | S. cerevisiae deletion strains, locus YHR129C, strain ARP1, hits give low values 1.01 | S. cerevisiae deletion strains, locus YHR142W, strain chs7, hits give low values 0.987 | S. cerevisiae deletion strains, locus YHR200W, strain rpn10, hits give low values 0.973 | S. cerevisiae deletion strains, locus YIL066C, strain RNR3, hits give low values 1.03 | S. cerevisiae deletion strains, locus YIL073C, strain SPO22, hits give low values 0.992 | S. cerevisiae deletion strains, locus YIL125W, strain kgd1, hits give low values 1 | S. cerevisiae deletion strains, locus YIR030C, strain dcg1, hits give low values 0.994 | S. cerevisiae deletion strains, locus YJL092W, strain hpr5, hits give low values 0.978 | S. cerevisiae deletion strains, locus YJL095W, strain BCK1 (second series), hits give low values 0.977 | S. cerevisiae deletion strains, locus YJL095W, strain BCK1, hits give low values 0.986 | S. cerevisiae deletion strains, locus YJL115W, strain asf1, hits give low values 0.985 | S. cerevisiae deletion strains, locus YJL129C, strain trk1, hits give low values 0.935 | S. cerevisiae deletion strains, locus YJL134W, strain LCB3, hits give low values 1.02 | S. cerevisiae deletion strains, locus YJL154C, strain vps35, hits give low values 0.972 | S. cerevisiae deletion strains, locus YJL164C, strain tpk1, hits give low values 0.979 | S. cerevisiae deletion strains, locus YJL166W, strain qcr8, hits give low values 0.972 | S. cerevisiae deletion strains, locus YJL168C, strain set2, hits give low values 1 | S. cerevisiae deletion strains, locus YJL187C, strain SWE1 (second series), hits give low values 0.998 | S. cerevisiae deletion strains, locus YJL187C, strain SWE1, hits give low values 0.968 | S. cerevisiae deletion strains, locus YKL009W, strain mrt4, hits give low values 1.01 | S. cerevisiae deletion strains, locus YKL068W, hits give low values 0.991 | S. cerevisiae deletion strains, locus YKL085W, strain MDH1 (second series), hits give low values 1 | S. cerevisiae deletion strains, locus YKL085W, strain MDH1, hits give low values 1 | S. cerevisiae deletion strains, locus YKL160W, strain elf1, hits give low values 0.994 | S. cerevisiae deletion strains, locus YKR001C, strain vps1, hits give low values 1 | S. cerevisiae deletion strains, locus YKR026C, strain gcn3, hits give low values 0.948 | S. cerevisiae deletion strains, locus YKR091W, strain srl3, hits give low values 0.972 | S. cerevisiae deletion strains, locus YLL001W, strain dnm1, hits give low values 0.986 | S. cerevisiae deletion strains, locus YLL026W, hits give low values 0.978 | S. cerevisiae deletion strains, locus YLL041C, strain sdh2, hits give low values 0.992 | S. cerevisiae deletion strains, locus YLR027C, strain aat2, hits give low values 0.965 | S. cerevisiae deletion strains, locus YLR039C, strain RIC1, hits give low values 1.12 | S. cerevisiae deletion strains, locus YLR058C, strain SHM2, hits give low values 1.01 | S. cerevisiae deletion strains, locus YLR102C, strain apc9, hits give low values 0.966 | S. cerevisiae deletion strains, locus YLR221C, strain rsa3, hits give low values 0.933 | S. cerevisiae deletion strains, locus YLR258W, strain gsy2, hits give low values 0.969 | S. cerevisiae deletion strains, locus YLR262C, strain YPT6 (second series), hits give low values 0.936 | S. cerevisiae deletion strains, locus YLR268W, strain sec22, hits give low values 1.01 | S. cerevisiae deletion strains, locus YLR320W, strain mms22, hits give low values 0.968 | S. cerevisiae deletion strains, locus YLR330W, strain CHS5, hits give low values 1.02 | S. cerevisiae deletion strains, locus YLR342W, strain FKS1 (second series), hits give low values 1.02 | S. cerevisiae deletion strains, locus YLR342W, strain FKS1, hits give low values 0.952 | S. cerevisiae deletion strains, locus YLR357W, strain rsc2, hits give low values 0.909 | S. cerevisiae deletion strains, locus YLR370C, strain arc18, hits give low values 0.968 | S. cerevisiae deletion strains, locus YLR371W, strain rom2, hits give low values 0.982 | S. cerevisiae deletion strains, locus YLR384C, strain iki3, hits give low values 0.984 | S. cerevisiae deletion strains, locus YLR418C, strain cdc73, hits give low values 0.986 | S. cerevisiae deletion strains, locus YML016C, strain PPZ1, hits give low values 1.02 | S. cerevisiae deletion strains, locus YML032C, strain rad52, hits give low values 0.97 | S. cerevisiae deletion strains, locus YML120C, strain ndi1, hits give low values 0.954 | S. cerevisiae deletion strains, locus YML124C, strain tub3, hits give low values 0.981 | S. cerevisiae deletion strains, locus YMR058W, strain fet3, hits give low values 0.94 | S. cerevisiae deletion strains, locus YMR078C, strain ctf18, hits give low values 0.971 | S. cerevisiae deletion strains, locus YMR125W, strain sto1, hits give low values 0.97 | S. cerevisiae deletion strains, locus YMR129W, hits give low values 0.965 | S. cerevisiae deletion strains, locus YMR205C, strain PFK2, hits give low values 0.946 | S. cerevisiae deletion strains, locus YMR223W, strain ubp8, hits give low values 0.978 | S. cerevisiae deletion strains, locus YMR231W, strain pep5, hits give low values 0.979 | S. cerevisiae deletion strains, locus YMR307W, strain GAS1, hits give low values 0.992 | S. cerevisiae deletion strains, locus YNL067W, strain RPL9B, hits give low values 0.998 | S. cerevisiae deletion strains, locus YNL071W, strain lat1, hits give low values 0.984 | S. cerevisiae deletion strains, locus YNL153C, strain GIM3, hits give low values 0.985 | S. cerevisiae deletion strains, locus YNL209W, strain ssb2, hits give low values 0.975 | S. cerevisiae deletion strains, locus YNL233W, strain BNI4, hits give low values 0.989 | S. cerevisiae deletion strains, locus YNL248C, strain rpa49, hits give low values 0.995 | S. cerevisiae deletion strains, locus YNL250W, strain rad50, hits give low values 0.981 | S. cerevisiae deletion strains, locus YNL271C, strain bni1, hits give low values 0.984 | S. cerevisiae deletion strains, locus YNL298W, strain CLA4, hits give low values 0.991 | S. cerevisiae deletion strains, locus YNL307C, strain MCK1, hits give low values 0.97 | S. cerevisiae deletion strains, locus YNL322C, strain KRE1 (second series), hits give low values 0.952 | S. cerevisiae deletion strains, locus YNR049C, strain mso1, hits give low values 0.972 | S. cerevisiae deletion strains, locus YNR052C, strain pop2, hits give low values 0.979 | S. cerevisiae deletion strains, locus YOL006C, strain TOP1, hits give low values 1.15 | S. cerevisiae deletion strains, locus YOL012C, strain htz1 1.45 | S. cerevisiae deletion strains, locus YOL147C, strain pex11, hits give low values 0.994 | S. cerevisiae deletion strains, locus YOR001W, strain rrp6, hits give low values 1 | S. cerevisiae deletion strains, locus YOR061W, strain CKA2, hits give low values 1.03 | S. cerevisiae deletion strains, locus YOR069W, strain VPS5, hits give low values 1.01 | S. cerevisiae deletion strains, locus YOR070C, strain gyp1, hits give low values 0.973 | S. cerevisiae deletion strains, locus YOR080W, strain dia2, hits give low values 0.97 | S. cerevisiae deletion strains, locus YOR083W, strain WHI5, hits give low values 0.992 | S. cerevisiae deletion strains, locus YOR106W, strain vam3, hits give low values 0.964 | S. cerevisiae deletion strains, locus YOR136W, strain idh2, hits give low values 0.985 | S. cerevisiae deletion strains, locus YOR144C, strain elg1, hits give low values 0.998 | S. cerevisiae deletion strains, locus YOR184W, strain ser1, hits give low values 1.05 | S. cerevisiae deletion strains, locus YOR265W, strain rbl2, hits give low values 0.979 | S. cerevisiae deletion strains, locus YOR270C, strain vph1, hits give low values 0.957 | S. cerevisiae deletion strains, locus YOR290C, strain snf2, hits give low values 0.9 | S. cerevisiae deletion strains, locus YOR316C, strain cot1, hits give low values 0.971 | S. cerevisiae deletion strains, locus YPL051W, strain arl3, hits give low values 0.993 | S. cerevisiae deletion strains, locus YPL055C, strain LGE1, hits give low values 1.05 | S. cerevisiae deletion strains, locus YPL078C, strain atp4, hits give low values 0.986 | S. cerevisiae deletion strains, locus YPL106C, strain sse1, hits give low values 0.889 | S. cerevisiae deletion strains, locus YPL240C, strain hsp82, hits give low values 0.995 | S. cerevisiae deletion strains, locus YPL241C, strain CIN2, hits give low values 1.02 | S. cerevisiae deletion strains, locus YPR119W, strain clb2, hits give low values 0.971 | S. cerevisiae deletion strains, locus YPR141C, strain kar3, hits give low values 1.01 | S. cerevisiae deletion strains, locus YPR163C, strain tif3, hits give low values 0.983 | S. cerevisiae deletion strains, locus YPR167C, strain met16, hits give low values 0.981 | S. cerevisiae deletion strains, strain wtn01, hits give low values 0.993 | S. cerevisiae strains, strain wild type, hits give low values 1.04
